This is one part of a sample in which hits are shown more often than they occur.
KDM5B inh: inhibitors of human KDM5B histone demethylase. Q9UGL1. KDM5B demethylase, FDH-coupled NADH fluorescence (FDH is formaldehyde dehydrogenase). Potency, µM (series often up to 57.7 µM), most hits filed as inhibitors. 220,000 tested, 2.6% active; active = well fitted inhibition curve with a large enough effect; note: 0% is about no effect; nearly all actives have a fitted effect of over 70% in size
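KDM5BΔAP (200 nM final) in 50 mM HEPES pH 7.5, 0.01% Tween-20 was preincubated 10 min at RT with compound over a concentration range. Substrate mix (H3K4me3 12.5 µM, α-KG 25 µM, Fe²⁺, ascorbate, NAD⁺, FDH) was added, and NADH fluorescence change over 30 min gave dose-response curves.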
Active calls of the source: *; i = inactive. Potency is the fitted concentration of half-maximal effect.

SMILES	KDM5B inh
O=C1CC2(CCN(Cc3ccc(C(F)(F)F)cc3)CC2)Oc2cc(Cl)ccc21	i
CC1c2ccsc2CCN1C(=O)CNC(=O)c1ccc(Cl)cc1 (stereo not given)	i
CCOC(=O)C(NC(=O)c1cc2ccccc2o1)C(=O)OCC	i
COc1ccc(C(=O)N2CCC(C3CCNC3)CC2)cc1F (stereo not given)	i
COCCn1c(CO)nnc1C1CC(NC(=O)c2cn3ccsc3n2)C1 (stereo not given)	i
Cc1cc(C(=O)COc2cccc(C#N)c2)c(C)n1CCC(C)C	i
N#CC1CCN(C(=O)c2nc(-c3cccc(C(F)(F)F)c3)c3ccccn23)CC1	14µM*
Cc1cccc(-n2nnnc2C2(Nc3ccccc3)CCCC2)c1	i
CC(C)C(CNC(=O)CCc1ncc(-c2ccc(F)cc2)o1)N(C)C (stereo not given)	i
COc1ccc(CN2CCC3(CC2)CC(=O)c2ccccc2O3)cc1	35µM*
Cc1ccc2oc(C(=O)Nc3c(C)cccc3C)cc(=O)c2c1	i
COCCN1C(=O)c2cccn2CC1CNC(=O)c1cccc(F)c1 (stereo not given)	i
CC(NC(=O)CSc1cc(C(=O)NC2CC2)c2ccccc2n1)C1CC1 (stereo not given)	i
C#CCNC(=O)c1ccc2nccn2c1	141µM*
COc1ccc(C(C)NC(=O)c2c(C)noc2C)cc1OC (stereo not given)	i
Cc1ccc(S(=O)(=O)c2cn(CC(=O)Nc3ccc(F)c(Cl)c3)c3nc(C)ccc3c2=O)cc1	i
Cn1ccc2c(C(=O)NCCc3cnc[nH]3)nc(-c3cccc(CO)c3)cc21	i
Cc1cccc(CN2CCCC3(CCN(c4nc5ccccc5o4)C3)C2=O)c1 (stereo not given)	i
Cc1cccc(C2CCCN2C(=O)c2cc(C(C)C)on2)c1 (stereo not given)	i
O=Cc1c(-c2ccccc2)c(C=O)n2ccccc12	i
C1=C(c2nc(-c3ccc(N4CCOCC4)cc3)cc3c2ccn3Cc2cccnc2)CCOC1	28µM*
COc1ccc(Cl)cc1NS(=O)(=O)c1cccc(C(=O)N2CCc3sccc3C2)c1	i
CNC(=O)[C@@H]1CN(C(=O)c2ccc3[nH]ccc3c2)C[C@H]1COC	i
COc1ccc(-n2cc(CN3CCN(C)C(C)C3)c(-c3cccc(F)c3)n2)cc1 (stereo not given)	25µM*
CCCc1noc(-c2ccn3c(CNC(=O)CCC4CCCC4)nnc3c2)n1	3.5µM*
SMILES	KDM5B inh
Cc1ccncc1-c1c(C)nn2c1N(Cc1cccc(OC(F)(F)F)c1)CCC2	35µM*
CN1C[C@@H](NC(=O)c2ccc(F)cc2)C[C@H]1c1nc(-c2ccc3c(c2)OCO3)no1	i
COc1ccc(-c2ncc3c(n2)OCCN(Cc2ccccc2)C3=O)cc1	i
CCNc1c(NC(=O)Nc2ccccc2Cl)c(=O)oc2ccccc12	i
COc1cccc2cc(C(=O)OCC(=O)c3ccccc3)c(=O)oc12	i
Cc1ccccc1C(=O)NCC(c1ccccc1)c1c[nH]c2ccccc12 (stereo not given)	i
O=C(C1CCCCn2nnnc21)N1CCc2nc(-c3cccnc3)[nH]c2C1 (stereo not given)	i
NC(=O)C1CCN(C(=O)c2cc(-c3ccncc3)nc3ccccc23)CC1	i
Cc1cc(C)cc(C2(CNC(=O)C3NCCc4[nH]cnc43)CCCC2)c1 (stereo not given)	i
C[S+](=O)([O-])c1cccc(-c2ncc3c(n2)OCCN(Cc2ccccc2)C3=O)c1	i
O=C(Nc1ccc(Oc2ccccc2)cc1)O[C@@H]1CO[C@H]2[C@@H]1OC[C@@H]2NC(=S)Nc1cccc2ccccc12	32µM*
Cc1cc(N2CCOCC2)nc2ccc(NC(=O)NC(C)C)cc12	i
Cc1cccc2nc(C(=O)N3CCCC(c4[nH]ncc4-c4ccccc4)C3)cn12 (stereo not given)	i
O=C(O)CSCc1ccsc1	i
COC(=O)C1=C(N)OC2=C(C(=O)CC(C)(C)C2)C1c1ccc(Cl)cc1Cl (stereo not given)	i
Cc1nnc(CN2CCOc3c(O)cc(-c4ccccc4C)cc3C2)s1	i
CN(C)CCOc1ccc(C(=O)/C=C/c2ccc(C(=O)O)cc2)cc1	i
COc1ccc(OC)c(C(=O)c2oc3ccc(NC(=O)C(C)(C)C)cc3c2C)c1	i
Cc1cccc(C)c1-c1nc(C(=O)NCCc2ccc(Cl)cc2)n2ccccc12	14µM*
COc1ccccc1C(=O)NCc1nnc2cc(-c3nc(C)no3)ccn12	10µM*
COc1ncccc1CN1CCC2(CC1)OC(=O)N(Cc1ccc(O)cc1)C2(C)c1ccccc1 (stereo not given)	i
Cc1cccc(-c2noc(CCCC(=O)N3CCC4(CC(=O)NC4=O)C3)n2)c1 (stereo not given)	i
CCOc1ccccc1C(=O)N1CCN(c2cc(-c3ccc(OC)cc3)[nH]n2)CC1	i
COc1ccccc1OCc1nnc(C(=O)N2CCC[C@@H]2C(c2ccccc2)c2ccccc2)n1-c1ccccc1	i
O=C(Cc1ccc(F)cc1)N1CCc2nc(C3CC3)nc(-c3ccc(Cl)cc3)c2C1	i
CN1CCN(CCOc2ccc3c(=O)c(-c4ccccc4)coc3c2)CC1	i
Cc1c(C(=O)C(=O)N(Cc2ccccc2)C(C)C)c2ccccc2n1C	i
c1ccc(-c2cc3c(cn2)NCCN(Cc2ccsc2)C3)cc1	35µM*

Bioassay records (PubChem BioAssay)
